Results from PubChem BioAssay (NCATS).
Results filed as inconclusive are left out. Active and inactive are the calls of the source. Unless noted, calls follow the shape of the dose curve; as a rule, active = well fitted curve in the direction sought with a large enough effect; inconclusive = small, poorly fitted or top-dose-only effect, or another doubt; inactive = no such curve, though single readings can be large; an effect the other way counts as inactive or inconclusive.

Tests used:
[1] = AP1 Signaling Pathway (AID 357; active = well fitted curve in either direction with a large enough effect, not every such curve was filed as active;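 also: ME-180 reporter cells stimulated with EGF at its EC50 level; % is scaled to controls: 0 for no effect and ±100 for the full control effect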); conditions: ME-180 AP-1-bla reporter, EGF-induced, beta-lactamase ratio, 5 h; at 7.69 µM (top of the series) unless noted
In short: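 Titration-series screen for positive or negative modulators of EC50 EGF-induced signaling in ME-180 cells carrying an AP-1-driven beta-lactamase reporter. After 5 hours at 37 degrees Celsius, CCF4 460nm/530nm emission ratio gave %Activity; AC50 values derived.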

[2] = target: Cytochrome P450 1A2 (Homo sapiens) (UniProt P05177); assay: p450-cyp1a2 (AID 410; calls by dose curve; also: potency is read from the fitted curve at half-maximal effect;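 as to activity change, negative = inhibition: -100% = full effect of reference inhibitor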)
In short: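 Inhibition was calculated relative to 57 uM furafylline (full inhibition). The reaction used human CYP1A2 at 20nM with Luciferin-ME at its Km, 100uM, driven by an NADPH-regenerating system for 60 min at room temperature.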

[3] = Stat Signaling Pathway (AID 446; active = well fitted curve in either direction with a large enough effect, not every such curve was filed as active;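 also: ME-180 cervical cancer cells given 40 pM IL-6 alongside compound; SIE-controlled beta-lactamase reporter measured as 460/530 nm FRET emission ratio; % is scaled to controls: 0 for no effect and ±100 for the full control effect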); conditions: ME-180 SIE beta-lactamase reporter, IL-6 stimulated, 5 h; at 7.69 µM (top of the series) unless noted
In short: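 ME-180 SIE-bla cells; overnight plating; cpd + IL-6 40 pM, 5 h, 37 C; LiveBLAzer 2.5 h RT; 460/530 nm emission ratio. Normalized to 300 pM IL-6 and 125 nM JAK inhibitor controls.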

[4] = target: Glucocorticoid receptor (Homo sapiens) (UniProt P04150); assay: GR-GFP Redistribution (AID 450;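 active = compounds whose dose series gives a full or clear partial fitted curve of increased nuclear translocation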; also: potency is read from the fitted curve at half-maximal effect); conditions: U2OS GR-GFP nuclear translocation, laser cytometry, 2 h
[5] = target: Glucocorticoid receptor (Homo sapiens) (UniProt P04150); assay: GR-EFC Redistribution (AID 451; calls by dose curve; also: potency is read from the fitted curve at half-maximal effect); conditions: CHO-K1 GR-EFC translocation, beta-gal luminescence, 2 h
In short: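 CHO-K1 cells stably expressing nuclear-localized β-gal enzyme acceptor and GR fused C-terminally to the enzyme donor fragment; ligand-driven nuclear translocation restores β-gal by complementation. Compounds titrated up to 46 uM final, 2 h at 37 °C; luminescence read.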

[6] = target: Mitogen-activated protein kinase 10 (Mus musculus) (UniProt Q61831); assay: JNK3 AlphaScreen Assay (AID 530; active = well fitted curve in either direction with a large enough effect, not every such curve was filed as active;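 also: kinase came from lysate of stimulated human HepG2 cells; signal reports phosphorylation of biotinylated GST-cJun 1-79 at Ser73 with 10 µM ATP; % is scaled to controls: 0 for no effect and ±100 for the full control effect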)
In short: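 JNK3 came from HepG2 lysates pre-activated with IL-1beta and TNF-alpha and phosphorylated biotinylated GST-cJun (1-79) at 10 uM ATP, pH 7.6, room temperature. Compounds were titrated. AlphaScreen signal used anti-phospho-cJun (Ser73) antibody.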

[7] = target: 3',5'-cyclic-AMP phosphodiesterase 4B (Homo sapiens) (UniProt Q07343); assay: qHTS Assay for Inhibitors of PDE-IV (AID 607; active = well fitted activation curve with a large enough effect in the main read-out, with a control signal flat, not every such curve was filed as active; also: % of control where 0% means no effect)
In short: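 ACTOne HEK293 cells carry a modified cAMP-gated CNG channel and express endogenous PDE4; plated 1000 cells/well, compounds up to 22.9 uM final. Membrane-potential dye fluorescence (ex 535/em 590) was read; parental cells received 10 uM forskolin + 100 uM RO 20-1724.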

[8] = target: Cytochrome P450 3A4 (Homo sapiens) (UniProt P08684); assay: qHTS Assay for Activators of Cytochrome P450 3A4 (AID 885); also: nearly all actives have a fitted effect of over 65% in size; also: potency is read from the fitted curve at half-maximal effect
In short: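 20nM CYP3A4 + 25uM Luciferin-PPXE (=KM), 200mM KPO4; cpd 10 min RT; NADPH regen, 60 min RT; stop w/ detection buffer, 20 min; luminescence. Normalized to 57 uM ketoconazole.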

[9] = Confirmation and Secondary Assay for Modulators of Hemoglobin Beta Chain Splicing at IVS2 654 locus (AID 910);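 also: per-well total GFP intensity by laser scanning cytometry after 2-day treatment; % of control where 0% means no effect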
In short: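 HeLa cells stably carrying EGFP interrupted by mutant beta-globin IVS2-654 intron (CMV-driven) were treated with compound for 2 days at 37C; corrected splicing was scored as total peak GFP intensity per well (488 nm excitation, 500-520 nm emission).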

[10] = Confirmation and Secondary Assay for Modulators of Hemoglobin Beta Chain Splicing at IVS2 705 locus (AID 930);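 also: HeLa cells stably expressing the EGFP-705 splicing reporter; % of control where 0% means no effect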
In short: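 Restored EGFP fluorescence after 2-day compound exposure reports splicing correction in IVS2-705 EGFP reporter HeLa cells; positive control was 500 nM splice-blocking PNA oligo. Signal measured as well total peak GFP intensity (488 nm excitation).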

[11] = qHTS Assay for Lipid Storage Modulators (AID 1519; calls by dose curve); conditions: Drosophila S3 cells, BODIPY lipid droplet/cell ratio, laser cytometry, cells loaded with oleic acid; for activity change, negative = inhibition: at 57.5 µM (top of the series)
In short: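 Cells seeded at 5,000 per well were treated with compounds over a concentration series and loaded with oleic acid (400 uM, as added). Lipid droplet fluorescence (488 nm excitation, 500-530 nm channel) was read by laser-scanning cytometry and normalized to 20 uM Triacsin C.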

[12] = target: Ubiquitin carboxyl-terminal hydrolase 1 (Homo sapiens) (UniProt O94782); assay: Inhibitors of USP1/UAF1: Pilot qHTS (AID 504865);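 also: rhodamine fluorescence freed from ubiquitin-rhodamine substrate followed over time; top concentration of the series differs between compounds; % is scaled to controls: 0 for no effect and ±100 for the full control effect; nearly all actives have a fitted effect of over 35% in size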
In short: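 Deubiquitinase activity followed as kinetic rhodamine fluorescence release from 150 nM Ub-Rho. 1 nM USP1/UAF1 with compound, after 15 min room-temperature preincubation, in HEPES pH 7.8 buffer containing TCEP, EDTA, BSA and Tween-20.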

[13] = Primary qHTS for small molecule stabilizers of the endoplasmic reticulum resident proteome: Secreted ER Calcium Modulated Protein (SERCaMP) assay (AID 1508630); also: % is scaled to controls: 0 for no effect and ±100 for the full control effect
In short: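 GLuc-SERCaMP-expressing SH-SY5Y cells, pretreated 16 h with compound, are challenged with thapsigargin to empty ER calcium stores; after 4 h, coelenterazine is added directly to the medium and luminescence is imaged.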

[14] = target: Cytochrome P450 2D6 (Homo sapiens) (UniProt P10635); assay: qHTS Assay for Inhibitors and Substrates of Cytochrome P450 2D6 (AID 891); also: potency is read from the fitted curve at half-maximal effect; nearly all actives have a fitted effect of over 60% in size
In short: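 Human CYP2D6 (5 nM) with 30 uM Luciferin-ME EGE (at Km) in 100 mM KPO4, compound preincubated 10 min, then NADPH regeneration system for 60 min at room temperature. Luciferin read by luminescence; normalized to 1.43 uM quinidine.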

[15] = qHTS Assay for Identification of Small Molecule Agonists for Hypoxia Response Element Signaling Pathway (AID 914; active = well fitted activation curve with a large enough effect in the signal ratio, with a control signal flat, not every such curve was filed as active; the % refers to the signal ratio; also: % of control where 0% means no effect); conditions: ME-180 (cervical carcinoma) HRE-bla reporter, beta-lactamase ratio, CoCl2, 17 h; activation: stronger effect = higher value
In short: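 AC50 values come from titration-series %Activity, taken as the 460/530nm ratio of CCF4 fluorescence (excitation 405nm). CellSensor HRE-bla ME-180 cells were treated 17 hours at 37 C with compound plus an EC50 level of CoCl2.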

[16] = target: Cytochrome P450 2C9 (Homo sapiens) (UniProt P11712); assay: qHTS Assay for Inhibitors and Substrates of Cytochrome P450 2C9 (AID 883); also: potency is read from the fitted curve at half-maximal effect; nearly all actives have a fitted effect of over 60% in size
In short: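 Human CYP2C9 (10nM) hydroxylated Luciferin-H (100uM, at its KM) to luciferin in 25mM KPO4. Compound was preincubated 10 min at 37C, then NADPH regeneration started a 60 min reaction at 37C. Luminescence was read after detection reagent, normalized to 57uM sulphaphenazole.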

[17] = target: Cytochrome P450 3A4 (Homo sapiens) (UniProt P08684); assay: qHTS Assay for Inhibitors and Substrates of Cytochrome P450 3A4 (AID 884); also: nearly all actives have a fitted effect of over 50% in size; also: potency is read from the fitted curve at half-maximal effect
In short: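 20 nM human CYP3A4 with 25 uM Luciferin-PPXE (at KM) in 200 mM KPO4, preincubated 10 min with compound; NADPH regeneration started a 60 min RT reaction. Luciferin detected by luminescence, normalized to 57 uM ketoconazole as full inhibition.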

[18] = target: Cytochrome P450 2C19 (Homo sapiens) (UniProt P33261); assay: qHTS Assay for Inhibitors and Substrates of Cytochrome P450 2C19 (AID 899); also: potency is read from the fitted curve at half-maximal effect; nearly all actives have a fitted effect of over 60% in size
In short: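 Human CYP2C19 (5nM) with Luciferin-H EGE at 10uM (its KM) in 50mM KPO4 was preincubated with compound for 10 min at 37C. NADPH regeneration started a 60 min 37C reaction. Luciferin was read by luminescence, normalized to 57uM ketoconazole.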

[19] = NFAT Signaling Pathway (AID 444; active = well fitted curve in either direction with a large enough effect, not every such curve was filed as active); conditions: Jurkat NFAT-bla M1, carbachol, beta-lactamase ratio, 5 h; at 7.69 µM (top of the series) unless noted
In short: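 Jurkat cells carrying an NFAT-driven β-lactamase reporter and co-transfected muscarinic M1 receptor were treated with compound plus carbachol (1 uM final, an EC50 level) for 5 h at 37 °C. CCF4 loading followed for 1 h at RT; 460/530 nm ratio gave %activity.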

[20] = measured here: cell count channel max response
[21] = measured here: lipid channel max response

Sequence of 3',5'-cyclic-AMP phosphodiesterase 4B (Homo sapiens) (Q07343 whole entry, looked up): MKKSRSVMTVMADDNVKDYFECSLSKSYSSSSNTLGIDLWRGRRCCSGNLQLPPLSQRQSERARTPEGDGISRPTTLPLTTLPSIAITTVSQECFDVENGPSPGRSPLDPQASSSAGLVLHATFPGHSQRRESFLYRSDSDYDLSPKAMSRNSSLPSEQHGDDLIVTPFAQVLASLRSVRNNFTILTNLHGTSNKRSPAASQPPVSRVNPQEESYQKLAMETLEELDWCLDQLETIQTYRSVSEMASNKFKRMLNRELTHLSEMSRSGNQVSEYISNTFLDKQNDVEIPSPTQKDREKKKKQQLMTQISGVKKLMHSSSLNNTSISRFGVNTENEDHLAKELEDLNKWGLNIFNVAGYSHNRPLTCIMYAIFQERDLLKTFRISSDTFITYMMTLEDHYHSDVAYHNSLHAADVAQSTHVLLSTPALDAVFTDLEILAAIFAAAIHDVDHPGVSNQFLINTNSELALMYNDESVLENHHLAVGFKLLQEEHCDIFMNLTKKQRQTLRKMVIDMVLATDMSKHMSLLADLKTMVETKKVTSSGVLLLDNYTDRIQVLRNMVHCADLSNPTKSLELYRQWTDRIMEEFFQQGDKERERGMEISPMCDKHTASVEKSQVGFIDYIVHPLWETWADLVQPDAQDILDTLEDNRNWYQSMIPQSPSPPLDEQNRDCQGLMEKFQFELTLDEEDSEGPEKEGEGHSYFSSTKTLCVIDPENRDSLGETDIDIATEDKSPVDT
Sequence of Glucocorticoid receptor (Homo sapiens) (P04150 whole entry, looked up, the tested form may be a part): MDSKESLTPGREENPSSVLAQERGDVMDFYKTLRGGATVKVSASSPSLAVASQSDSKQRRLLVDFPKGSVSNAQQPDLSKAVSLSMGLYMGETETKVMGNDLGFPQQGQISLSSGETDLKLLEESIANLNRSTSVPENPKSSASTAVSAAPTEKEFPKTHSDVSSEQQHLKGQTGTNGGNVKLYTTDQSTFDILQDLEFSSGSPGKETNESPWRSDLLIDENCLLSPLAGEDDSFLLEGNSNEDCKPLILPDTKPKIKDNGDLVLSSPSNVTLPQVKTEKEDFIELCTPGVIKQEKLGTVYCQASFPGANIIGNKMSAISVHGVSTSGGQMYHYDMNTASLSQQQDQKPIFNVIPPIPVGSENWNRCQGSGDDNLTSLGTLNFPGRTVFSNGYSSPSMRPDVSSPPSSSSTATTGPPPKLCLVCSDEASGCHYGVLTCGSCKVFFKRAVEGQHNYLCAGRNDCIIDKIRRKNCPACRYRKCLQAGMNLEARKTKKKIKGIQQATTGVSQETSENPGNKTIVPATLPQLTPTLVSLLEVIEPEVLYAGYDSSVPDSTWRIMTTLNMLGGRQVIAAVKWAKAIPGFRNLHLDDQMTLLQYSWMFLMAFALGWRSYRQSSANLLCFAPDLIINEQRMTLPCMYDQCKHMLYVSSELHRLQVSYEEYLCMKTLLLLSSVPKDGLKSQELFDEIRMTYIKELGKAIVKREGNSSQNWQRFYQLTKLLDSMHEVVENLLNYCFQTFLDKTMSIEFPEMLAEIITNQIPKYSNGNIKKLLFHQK
Sequence of Cytochrome P450 1A2 (Homo sapiens) (P05177 whole entry, looked up): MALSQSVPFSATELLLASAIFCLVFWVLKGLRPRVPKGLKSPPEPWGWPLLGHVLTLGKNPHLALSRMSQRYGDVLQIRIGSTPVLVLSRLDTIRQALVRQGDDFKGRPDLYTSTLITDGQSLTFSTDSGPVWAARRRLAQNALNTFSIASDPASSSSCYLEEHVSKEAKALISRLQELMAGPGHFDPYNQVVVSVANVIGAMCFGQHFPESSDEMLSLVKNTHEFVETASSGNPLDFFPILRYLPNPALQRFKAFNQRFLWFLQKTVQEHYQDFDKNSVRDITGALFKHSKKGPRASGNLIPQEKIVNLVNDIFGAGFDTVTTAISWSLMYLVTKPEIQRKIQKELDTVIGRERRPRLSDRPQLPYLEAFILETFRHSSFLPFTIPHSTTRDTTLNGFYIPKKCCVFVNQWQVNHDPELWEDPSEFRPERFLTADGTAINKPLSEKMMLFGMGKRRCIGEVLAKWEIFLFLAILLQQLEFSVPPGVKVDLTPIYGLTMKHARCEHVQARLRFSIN
Sequence of Cytochrome P450 3A4 (Homo sapiens) (P08684 whole entry, looked up): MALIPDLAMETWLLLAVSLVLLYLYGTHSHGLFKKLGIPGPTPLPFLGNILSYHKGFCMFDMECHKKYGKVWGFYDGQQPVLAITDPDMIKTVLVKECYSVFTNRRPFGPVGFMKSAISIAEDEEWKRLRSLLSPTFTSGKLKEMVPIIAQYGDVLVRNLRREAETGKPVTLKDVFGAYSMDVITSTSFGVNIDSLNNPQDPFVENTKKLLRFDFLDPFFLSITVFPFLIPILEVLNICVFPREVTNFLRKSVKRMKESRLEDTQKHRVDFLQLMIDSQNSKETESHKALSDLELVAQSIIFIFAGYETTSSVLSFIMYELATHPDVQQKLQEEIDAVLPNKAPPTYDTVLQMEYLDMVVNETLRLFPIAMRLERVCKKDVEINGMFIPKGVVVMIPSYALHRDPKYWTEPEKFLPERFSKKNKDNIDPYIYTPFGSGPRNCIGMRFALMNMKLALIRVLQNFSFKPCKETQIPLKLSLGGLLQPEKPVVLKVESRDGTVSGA
Sequence of Cytochrome P450 2C19 (Homo sapiens) (P33261 whole entry, looked up): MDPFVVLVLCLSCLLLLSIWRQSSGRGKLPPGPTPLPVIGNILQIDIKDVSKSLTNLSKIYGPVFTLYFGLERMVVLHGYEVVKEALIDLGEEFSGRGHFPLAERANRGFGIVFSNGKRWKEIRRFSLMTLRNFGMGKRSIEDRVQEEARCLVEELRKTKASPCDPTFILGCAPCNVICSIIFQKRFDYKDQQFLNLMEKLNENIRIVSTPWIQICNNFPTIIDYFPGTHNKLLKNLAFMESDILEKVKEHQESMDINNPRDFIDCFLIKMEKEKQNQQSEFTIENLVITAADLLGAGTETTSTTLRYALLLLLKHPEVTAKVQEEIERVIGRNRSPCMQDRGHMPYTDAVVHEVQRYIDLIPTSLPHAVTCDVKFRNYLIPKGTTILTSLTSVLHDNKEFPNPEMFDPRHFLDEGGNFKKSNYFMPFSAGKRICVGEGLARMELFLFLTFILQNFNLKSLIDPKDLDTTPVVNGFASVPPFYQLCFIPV
Sequence of Ubiquitin carboxyl-terminal hydrolase 1 (Homo sapiens) (O94782 whole entry, looked up): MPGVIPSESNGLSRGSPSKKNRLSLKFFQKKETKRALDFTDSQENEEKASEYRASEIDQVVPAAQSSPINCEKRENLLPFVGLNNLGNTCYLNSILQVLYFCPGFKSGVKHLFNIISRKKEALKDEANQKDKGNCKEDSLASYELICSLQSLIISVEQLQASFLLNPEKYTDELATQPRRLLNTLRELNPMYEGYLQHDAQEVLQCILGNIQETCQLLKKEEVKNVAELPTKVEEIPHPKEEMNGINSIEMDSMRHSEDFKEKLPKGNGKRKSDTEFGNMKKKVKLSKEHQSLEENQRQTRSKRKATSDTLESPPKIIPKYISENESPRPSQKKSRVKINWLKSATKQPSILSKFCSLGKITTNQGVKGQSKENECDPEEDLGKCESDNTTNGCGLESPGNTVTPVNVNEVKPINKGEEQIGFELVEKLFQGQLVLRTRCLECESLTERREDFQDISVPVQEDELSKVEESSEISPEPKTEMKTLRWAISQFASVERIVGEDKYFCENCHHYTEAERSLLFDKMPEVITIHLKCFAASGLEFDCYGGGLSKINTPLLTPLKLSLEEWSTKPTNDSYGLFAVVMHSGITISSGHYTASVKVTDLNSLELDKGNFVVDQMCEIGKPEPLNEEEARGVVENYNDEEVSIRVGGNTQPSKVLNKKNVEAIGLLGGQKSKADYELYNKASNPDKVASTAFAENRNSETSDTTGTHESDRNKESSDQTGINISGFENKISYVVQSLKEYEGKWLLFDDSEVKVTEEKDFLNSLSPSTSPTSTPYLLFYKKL
Sequence of Cytochrome P450 2C9 (Homo sapiens) (P11712 whole entry, looked up): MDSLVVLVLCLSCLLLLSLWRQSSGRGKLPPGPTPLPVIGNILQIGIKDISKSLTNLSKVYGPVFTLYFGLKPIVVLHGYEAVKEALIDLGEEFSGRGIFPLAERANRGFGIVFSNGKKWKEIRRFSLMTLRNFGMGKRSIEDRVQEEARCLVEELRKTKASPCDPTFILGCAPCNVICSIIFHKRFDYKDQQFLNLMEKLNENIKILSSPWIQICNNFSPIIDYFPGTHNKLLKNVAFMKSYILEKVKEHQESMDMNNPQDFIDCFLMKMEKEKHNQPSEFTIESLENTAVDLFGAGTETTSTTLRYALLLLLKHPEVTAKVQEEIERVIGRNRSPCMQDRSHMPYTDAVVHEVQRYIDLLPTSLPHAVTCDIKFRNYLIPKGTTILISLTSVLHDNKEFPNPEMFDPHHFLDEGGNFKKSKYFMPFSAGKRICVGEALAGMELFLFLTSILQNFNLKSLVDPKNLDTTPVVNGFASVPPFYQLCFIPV
Sequence of Cytochrome P450 2D6 (Homo sapiens) (P10635 whole entry, looked up): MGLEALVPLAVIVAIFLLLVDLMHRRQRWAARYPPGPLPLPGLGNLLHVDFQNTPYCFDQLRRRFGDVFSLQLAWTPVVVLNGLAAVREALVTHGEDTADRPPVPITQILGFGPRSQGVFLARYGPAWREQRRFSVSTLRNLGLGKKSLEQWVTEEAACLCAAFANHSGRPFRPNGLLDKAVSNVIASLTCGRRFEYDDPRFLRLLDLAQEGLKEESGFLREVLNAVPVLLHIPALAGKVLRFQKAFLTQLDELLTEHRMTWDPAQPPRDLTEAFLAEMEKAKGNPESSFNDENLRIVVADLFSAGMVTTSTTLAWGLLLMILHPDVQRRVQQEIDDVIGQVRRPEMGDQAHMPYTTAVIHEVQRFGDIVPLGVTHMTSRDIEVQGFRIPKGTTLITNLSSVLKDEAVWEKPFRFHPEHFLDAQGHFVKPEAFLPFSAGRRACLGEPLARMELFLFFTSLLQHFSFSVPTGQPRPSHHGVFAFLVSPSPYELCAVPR

COc1ccc(CNc2cc(-c3ccccc3CN(C)C)ncn2)c(OC)c1
inactive: activity change, negative = inhibition [1] -0.546% | activity, negative = inhibition [3] 10.5% | Potency [4] > 46 µM | Potency [5] > 46 µM | Potency [6] | Potency [7] | Potency [8] | Potency [9] | outcome [10] | activity change, negative = inhibition [11] 3.53% | Potency [12] | outcome [13]
8.17%: max response [11, 20]
active: Potency [2] 15.8 µM
12.8%: max response [11, 21]

COC(=O)N1CCC2(CCN(Cc3ccccc3OC)CC2)CC1
9.77%: max response [11, 21]
inactive: activity change, negative = inhibition [1] 8.84% | Potency [2] | activity, negative = inhibition [3] -8.38% | Potency [5] > 46 µM | Potency [6] | Potency [7] | activation [15] 2.91% | activity change, negative = inhibition [11] 2.37% | outcome [13]
6.33%: max response [11, 20]
active: Potency [14] 2 µM

O=C(c1cc(C(F)(F)F)cc(C(F)(F)F)c1)N1CCC2(CC1)CN(c1ccncc1)C2
inactive: activity change, negative = inhibition [1] 13% | Potency [2] | activity, negative = inhibition [3] 3.13% | Potency [5] > 46 µM | activity change, negative = inhibition [11] 2.27% | outcome [13]
active: Potency [16] 3.98 µM
-2.54%: max response [11, 20]
0.518%: max response [11, 21]

CS(=O)(=O)Nc1cccc(-c2ccc3ncnc(NCc4cccnc4)c3c2)c1
active: Potency [2] 0.316 µM | Potency [17] 0.398 µM | Potency [18] 0.0501 µM
inactive: activity, negative = inhibition [3] -6% | Potency [4] > 46 µM | Potency [5] > 46 µM | Potency [6] | Potency [7] | Potency [8] | Potency [9] | activation [15] -27.3% | outcome [10] | activity change, negative = inhibition [11] 10.4% | Potency [12] | outcome [13]
2.04%: max response [11, 20]
13.1%: max response [11, 21]

CS(=O)(=O)Nc1cccc(-c2ccc3ncnc(Nc4ccc(F)cc4)c3c2)c1
active: Potency [2] 0.794 µM | Potency [17] 7.94 µM
-14.7%: max response [11, 21]
-27.4%: max response [11, 20]
inactive: activity, negative = inhibition [3] 4.21% | Potency [4] > 46 µM | Potency [5] > 46 µM | Potency [6] | Potency [8] | Potency [9] | outcome [10] | activity change, negative = inhibition [11] 2.96% | outcome [13]

CN1CC[C@@]2(CCCN(C(=O)c3cc(C(F)(F)F)cc(C(F)(F)F)c3)C2)C1
2.81%: max response [11, 21]
inactive: activity change, negative = inhibition [1] -0.328% | Potency [2] | activity, negative = inhibition [3] 13.1% | Potency [5] > 46 µM | Potency [6] | Potency [7] | Potency [8] | activity change, negative = inhibition [11] 1.24% | outcome [13]
-1.13%: max response [11, 20]

O=C(c1cnccn1)N1CCC2(CC1)CN(c1ccccn1)C2
inactive: Potency [2] | activity change, negative = inhibition [19] -1.72% | activity, negative = inhibition [3] 22.6% | Potency [5] > 46 µM | Potency [6] | Potency [7] | Potency [17] | activity change, negative = inhibition [11] 2.3% | outcome [13]
-1.81%: max response [11, 20]
active: Potency [8] 3.98 µM
-0.0464%: max response [11, 21]

CC(=O)N1CCC[C@@]2(CCN(C(=O)Nc3cccc(C#N)c3)C2)C1
-0.637%: max response [11, 21]
-7.31%: max response [11, 20]
inactive: activity change, negative = inhibition [1] -7.34% | activity change, negative = inhibition [19] 23.9% | activity, negative = inhibition [3] 7.98% | Potency [5] > 46 µM | Potency [6] | Potency [7] | activity change, negative = inhibition [11] 2.15% | outcome [13]

Cn1cccc1C(=O)N1CCC2(CCCN(C(=O)Nc3ccccc3)C2)CC1
28.5%: max response [11, 21]
inactive: activity change, negative = inhibition [19] -22.5% | activity, negative = inhibition [3] 4.11% | Potency [5] > 46 µM | Potency [6] | Potency [7] | Potency [8] | activity change, negative = inhibition [11] 7.87% | outcome [13]
14.7%: max response [11, 20]

Cc1cccc(CNc2ncnc3ccc(-c4c(C)noc4C)cc23)c1
-10.6%: max response [11, 21]
-9.91%: max response [11, 20]
active: Potency [2] 5.01 µM | Potency [17] 0.794 µM | Potency [18] 5.01 µM
inactive: activity change, negative = inhibition [1] 14.8% | Potency [4] > 46 µM | Potency [5] > 46 µM | Potency [6] | Potency [8] | Potency [9] | outcome [10] | activity change, negative = inhibition [11] -3.45% | outcome [13]

COCC(=O)N1CCC2(CCN(Cc3ccc(C#N)cc3)CC2)CC1
17%: max response [11, 20]
24.9%: max response [11, 21]
inactive: activity change, negative = inhibition [1] -9.28% | activity, negative = inhibition [3] -0.16% | Potency [5] > 46 µM | Potency [6] | Potency [7] | activation [15] 4.64% | activity change, negative = inhibition [11] 4.27% | outcome [13]

O=C(c1csnn1)N1CCC2(CCN(Cc3ccccc3)CC2)CC1
4.52%: max response [11, 20]
inactive: activity change, negative = inhibition [1] 13.9% | Potency [2] | activity, negative = inhibition [3] -0.255% | Potency [5] > 46 µM | Potency [6] | Potency [7] | activity change, negative = inhibition [11] -4.6% | outcome [13]
1.17%: max response [11, 21]

O=C(c1ccncc1)N1CCC2(CC1)CCN(c1ccncc1)CC2
inactive: activity change, negative = inhibition [1] -16.4% | activity, negative = inhibition [3] 5.08% | Potency [5] > 46 µM | Potency [6] | Potency [7] | activity change, negative = inhibition [11] 1.78% | outcome [13]
-11.6%: max response [11, 20]
-7.91%: max response [11, 21]
